Only some compounds are listed: those with a hit (about 16% of all), similar ones and a draw of the others.
TDP1 inh: qHTS Assay for Inhibitors of Tyrosyl-DNA Phosphodiesterase (TDP1) | Tyrosyl-DNA phosphodiesterase 1 (Homo sapiens), Q9NUW8 | recombinant TDP1, AlphaScreen DNA substrate cleavage | Potency, µM (series often up to 130 µM), for inactives: at the highest dose activity change, negative = inhibition, hits mostly inhibitors | 0.28% of 350,000 active | AID 485290, 2010; note: potency is the fitted concentration of half-maximal effect; % is set by controls: 0 for no effect and ±100 for the full control effect; nearly all actives have a fitted effect of over 40% in size
Target sequence (Q9NUW8 whole entry, looked up): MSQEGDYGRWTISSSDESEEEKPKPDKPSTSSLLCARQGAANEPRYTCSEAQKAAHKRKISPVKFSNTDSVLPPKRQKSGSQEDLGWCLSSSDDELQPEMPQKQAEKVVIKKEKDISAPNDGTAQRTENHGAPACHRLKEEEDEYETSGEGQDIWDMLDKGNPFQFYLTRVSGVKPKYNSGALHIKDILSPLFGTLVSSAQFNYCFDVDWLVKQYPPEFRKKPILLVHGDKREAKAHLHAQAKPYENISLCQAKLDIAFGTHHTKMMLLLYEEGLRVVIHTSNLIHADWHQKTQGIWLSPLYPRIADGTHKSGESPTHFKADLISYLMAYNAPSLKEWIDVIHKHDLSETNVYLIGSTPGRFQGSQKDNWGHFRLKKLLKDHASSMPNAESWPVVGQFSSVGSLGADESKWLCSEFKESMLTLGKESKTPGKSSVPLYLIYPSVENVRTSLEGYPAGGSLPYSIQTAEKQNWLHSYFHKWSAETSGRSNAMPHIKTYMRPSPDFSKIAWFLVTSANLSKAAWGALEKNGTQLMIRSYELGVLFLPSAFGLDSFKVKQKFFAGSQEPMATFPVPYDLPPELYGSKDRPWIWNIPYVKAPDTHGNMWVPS
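AlphaScreen read-out: signal falls as enzyme removes the 3' tyrosine-FITC from a 5'-biotinylated DNA oligo (15 nM, 5 min, RT). Enzyme was E. coli-made recombinant Tdp1 at 1 nM, exposed to compound for 15 min beforehand; beads 10 ug/ml, 10 min.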
miR-21 act: qHTS Assay for Modulators of miRNAs and/orActivators of miR-21. HeLa miR-21 FLuc reporter, luciferase, 48 h. Potency, µM (titrated, usually from 38.3 µM), without a hit: at the top dose activity change, positive = activation, hits mostly activators. 340,000 tested, under 10 active. AID 2288, 2010;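 note: % of control where 0% means no effect; miR-21 action dims this reporter so a rising signal means less miR-21 action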
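Luminescence from a firefly luciferase reporter carrying a miR-21 binding site downstream, stably expressed under a CMV promoter in HeLa cells that make miR-21 endogenously, reports miRNA modulation after 48 h compound exposure up to approximately 40uM final.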
DT40 TDP1 CPT: qHTS for Inhibitors of human tyrosyl-DNA phosphodiesterase 1 (TDP1): qHTS in cells in presence of CPT. 12% of 420,000 active. Potency, µM (titrated, usually from 46.2 µM), for inactives: top-dose activity change, negative = growth inhibition, usual class: inhibitors. chicken DT40 Tdp1-/-;hTDP1 cells + 20 nM CPT, ATP luminescence, 48 h; note: potency is the fitted concentration of half-maximal effect; % is set by controls: 0 for no effect and ±100 for the full control effect; nearly all actives have a fitted effect of over 55% in size
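Chicken DT40 Tdp1-/- cells stably complemented with human TDP1 were seeded at 400 cells/well in medium containing 20 nM camptothecin, exposed to pin-transferred compounds, and grown at 37 °C for at least 48 hr. Viability was read as ATP luminescence.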
TDP1 cell noCPT: qHTS for Inhibitors of human tyrosyl-DNA phosphodiesterase 1 (TDP1): qHTS in cells in absence of CPT. DT40 Tdp1-/- hTDP1 cells, no CPT, ATP luminescence, 48 h. Potency, µM (doses to about 46.2 µM), without a hit: at the highest dose activity change, negative = growth inhibition, usual class: inhibitors. 15% of 420,000 active. AID 686978, 2013; note: potency is the fitted concentration of half-maximal effect; % is set by controls: 0 for no effect and ±100 for the full control effect; nearly all actives have a fitted effect of over 55% in size
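Growth of hTDP1-complemented DT40 Tdp1-knockout cells is measured by ATP luminescence after at least 48 hr compound exposure at 37 °C, with DMSO substituting for the 20 nM CPT used in the parallel screen.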
uPA generation: qHTS for Inhibitors of Cell Surface uPA Generation | cell surface uPA generation assay, qHTS | Potency, µM (titrated, usually from 38.3 µM), for inactives: at the highest dose activity change, negative = inhibition, actives largely listed as inhibitors | 0.31% of 330,000 active | AID 540303, 2011; active = well fitted inhibition curve with a large enough effect; inconclusive = small, poorly fitted or top-dose-only effect; inactive = no such curve, though single readings can be large or run the other way; tested in mouse RAW 264.7 cells; note: potency is the fitted concentration of half-maximal effect; % is set by controls: 0 for no effect and ±100 for the full control effect; nearly all actives have a fitted effect of over 55% in size
Numbers without * were called inactive; ? = inconclusive; / = not tested or not shown; [ ] = dose if it differs, or a comment. Unless noted, calls come from the whole dose curve; as a rule, active = well fitted curve in the direction sought with a large enough effect; inconclusive = small, poorly fitted or top-dose-only effect, or another doubt; inactive = no such curve, though single readings can be large; an effect the other way counts as inactive or inconclusive.

SMILES	TDP1 inh	miR-21 act	DT40 TDP1 CPT	TDP1 cell noCPT	uPA generation
CCOC(=O)c1sc(NC(=O)Cn2nnc3sc4c(c3c2=O)CCC(C(C)(C)C)C4)nc1C (configuration not stated)	5%	-14%	22%	-19%	5%
CCCNC(=O)c1cc(S(=O)(=O)N2CCc3ccccc32)cn1C	/	17%	23µM*	18µM*	?
CCN(CC)S(=O)(=O)c1ccc2c(c1)c(=O)c(C(=O)NCc1ccco1)cn2C	-1%	1%	?	?	-1%
CCCNC(=O)N[C@H]1C=C[C@H](CC(=O)NC2CCCCC2)O[C@@H]1CO	/	/	5%	?	/
CCN1CCN(c2nc3c(c(=O)[nH]c(=O)n3C)n2CCSc2nc3ccccc3s2)CC1	1%	-20%	?	?	12%
Cc1ccc(C)c(Nc2nc3c(S(=O)(=O)c4ccc(C(C)C)cc4)nnn3c3ccsc23)c1	3%	?	15µM*	21µM*	/
COc1cccc2sc(Nc3nnc(-c4ccccc4Cl)o3)nc12	5%	7%	1.6µM*	1.5µM*	?
Cc1ccc(NC(=O)CN2C(=O)COc3ccc(S(=O)(=O)NC4CCCC4)cc32)c(Cl)c1	9%	-4%	-26%	?	/
CCOC(=O)c1cccc(NC(=O)C2CCCN(S(=O)(=O)c3c(C)nn(C)c3C)C2)c1 (configuration not stated)	-4%	8%	21µM*	?	2%
CCSc1ccccc1C(=O)Nc1ccc([N+](=O)[O-])cc1OC	1%	-3%	?	21µM*	0%
Nc1nc(-c2cc(O)ccc2[N+](=O)[O-])cc(-c2ccccc2)c1[N+](=O)[O-]	-10%	4%	7.3µM*	8.2µM*	-12%
Cc1ccc(CNC(=O)C2(CC(C)C)C=CCN2C(=O)c2ccccc2)o1 (configuration not stated)	1%	/	/	/	/
Cc1ccc(S(=O)(=O)N2CC3C(=O)C[C@@H](c4ccccc4)N(S(=O)(=O)c4cccc(Cl)c4)C3CC2c2ccccc2)cc1 (some centres not stated)	/	/	?	23µM*	/
Cc1ccc(S(=O)(=O)N(CC(=O)N/N=C/c2cccc(C)c2)c2cccc3cccnc23)cc1	1%	-8%	?	21µM*	-5%
CN(CC(=O)NCc1ccco1)CC(=O)Nc1ccc(F)c(F)c1F	0%	/	?	?	2%
C=CCNc1ncnc2c1[nH]c1ccc(C)cc12	0%	-16%	29µM*	21µM*	?
COc1ccccc1Nc1cc(C)nc(Nc2ccccc2OC)n1	0%	/	21µM*	23µM*	3%
CCN(CC)CCNCc1cc(Cl)ccc1OCc1ccccc1F	8%	-4%	?	?	6%
O=C(CSc1nc(Nc2ccccc2)nc(N2CCOCC2)n1)N1CCc2ccccc21	2%	-8%	?	18µM*	12%
O=C(Nc1ccc(NC(=S)NC(=O)c2cccs2)cc1)c1ccccc1	1%	-14%	-19%	-19%	7%
COC(=O)c1ccc(NC(=O)CSc2nccn2CCc2ccccc2)cc1	-7%	-29%	?	18µM*	2%
CCOc1ccc(NC(=O)Nc2ccon2)cc1	3%[56.1 µM]	-24%	?	?	?
COc1cc(C#N)ccc1OCC(=O)Nc1ccc(C)c(S(=O)(=O)N2CCOCC2)c1	-3%	-5%	?	?	0%
CC(C)(Oc1ccc(Cl)cc1)C(=O)N/N=C/c1cn[nH]c1-c1ccccc1	-7%	7%	?	-12%	/
COc1ccc(CNCc2ccc3ccccc3c2)c(OC)c1	5%	12%	16µM*	16µM*	-2%
SMILES	TDP1 inh	miR-21 act	DT40 TDP1 CPT	TDP1 cell noCPT	uPA generation
FC(F)C(F)(F)Oc1cccc(-c2n[nH]c(=S)n2Cc2ccccc2)c1	0%	/	?	?	2%
O=C(COc1ccc2ccccc2c1)Nc1nnc(-c2ccco2)s1	/	-7%	-16%	-4%	3%
O=C(NCCc1csc(-c2cccnc2)n1)c1ccc(Cl)cc1	/	-4%	-17%	?	?
COc1ccc(CCCc2nnc(SCC(=O)Nc3ccccc3F)o2)cc1C	/	-17%	?	?	/
CC(C)(C)c1cc(NC(=O)C2(C)CCN2C(=O)C2(c3ccccc3)CCCC2)no1 (configuration not stated)	/	/	15µM*	15µM*	/
CCc1cccc(C)c1NS(=O)(=O)c1ccc2c(c1)CC(C)N2C(=O)C1CC1 (configuration not stated)	3%	22%	?	?	/
Nc1c(C(=O)NCCN2CCOCC2)c2nc3ccccc3nc2n1CCc1ccccc1	-3%	23%	?	21µM*	9%
CC(C)CCNC(=O)c1ccccc1SCC(=O)NC1CCCCCCC1	-1%	/	23µM*	?	-7%
CCOc1ccc(C(=O)CC(C(=O)O)N2CCCCC2)cc1 (configuration not stated)	0%	/	13µM*	?	?
CCOc1ccc(N2C(=O)CC(N3CCC(NC(=O)Nc4ccccc4)CC3)C2=O)cc1 (configuration not stated)	0%	-19%	-2%	-20%	-4%
O=C(Cc1ccc(F)cc1)N1CCC(N2CCC(C(=O)N3CCOCC3)CC2)CC1	0%	1%	0%	-13%	-1%
O=C(Cn1c(=O)c2cccn2c2ccccc21)NCc1ccccc1F	9%	-9%	-18%	?	/
Cn1cnnc1SCC(=O)N(Cc1ccc2c(c1)OCO2)C1(C(=O)NC2CCCCC2)CCCC1	7%	-2%	1%	-10%	/
COC(=O)C1=C(C)N(Cc2ccccc2)C(=NCCCCO)N[C@H]1CCc1ccccc1	/	13%	?	16µM*	-8%
CCOc1cc(CNC(=O)NC2COc3ccccc3C2)cc(OCC)c1OCC (configuration not stated)	5%	0%	?	?	/
COc1ccc(-c2c3c(cc(C)[n+]2[O-])oc2ccc(OC)cc23)cc1	1%	20%	26µM*	?	-7%
Cc1cc(-n2c(C)nc3ccccc3c2=O)ccc1NC(=O)c1ccc(C)c([N+](=O)[O-])c1	3%	-5%	7.3µM*	5.2µM*	/
Cc1ccc(S(=O)(=O)N2CCC(C(=O)OCCOc3ccccc3)CC2)cc1C	/	/	-9%	0.18µM*	4%

High-throughput results (PubChem)
